For 22 molecules, Potency and viability results are on record in PubChem BioAssay (NCATS).

The nature of test [1]: Quantitative High-Throughput drug screen in 47 multiple myeloma cell lines against the NCATS MIPE library collection: JIM1_ECACC cell viability assay (AID 1918964). The method, boiled down:
(§1)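 Luminescent ATP measurement with CellTiter-Glo gives viability, scaled between DMSO-only wells (100%) and media-only wells (0%). Cells, 500 per well, faced library compounds for 48 hours at 37C.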

Test [2] can be described thus: Quantitative High-Throughput drug screen in 47 multiple myeloma cell lines against the NCATS MIPE library collection: INA6_PLB cell viability assay (AID 1918965; also: nearly all actives have a fitted effect of over 55% in size). The method, boiled down:
(§2)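 Viability readout: CellTiter-Glo luminescence following 5 min room-temperature incubation with reagent. Prior exposure: 48 h, 37C, humidified 5% CO2, 500 cells per well.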

The nature of test [3]: Quantitative High-Throughput drug screen in 47 multiple myeloma cell lines against the NCATS MIPE library collection: JJN3_DSMZ cell viability assay (AID 1918966; also: nearly all actives have a fitted effect of over 50% in size). In short, it runs like this:
as §1

The nature of test [4]: Quantitative High-Throughput drug screen in 47 multiple myeloma cell lines against the NCATS MIPE library collection: H1112_PLB cell viability assay (AID 1918967; also: nearly all actives have a fitted effect of over 30% in size). The method, boiled down: as §1
The nature of test [5]: Quantitative High-Throughput drug screen in 47 multiple myeloma cell lines against the NCATS MIPE library collection: Karpas25_ECACC cell viability assay (AID 1918968; also: nearly all actives have a fitted effect of over 35% in size). The method, boiled down:
as §1

The nature of test [6]: Quantitative High-Throughput drug screen in 47 multiple myeloma cell lines against the NCATS MIPE library collection: KMS12BM_JCRB cell viability assay (AID 1918971). Also: nearly all actives have a fitted effect of over 35% in size. In short, it runs like this:
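Relative luminescence from CellTiter-Glo served as the viability signal, referenced to DMSO-treated (100%) and cell-free medium (0%) controls. Treatment lasted 48 hours at 37C with 500 cells per well.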

The nature of test [7]: Quantitative High-Throughput drug screen in 47 multiple myeloma cell lines against the NCATS MIPE library collection: KMS12PE_JCRB cell viability assay (AID 1918972). Also: nearly all actives have a fitted effect of over 30% in size. The method, boiled down:
as §2

Test [8] can be described thus: Quantitative High-Throughput drug screen in 47 multiple myeloma cell lines against the NCATS MIPE library collection: KMS20_JCRB cell viability assay (AID 1918973). Also: nearly all actives have a fitted effect of over 45% in size. In short, it runs like this:
as §1

Test [9] is described as follows: Quantitative High-Throughput drug screen in 47 multiple myeloma cell lines against the NCATS MIPE library collection: KMS27_JCRB cell viability assay (AID 1918970). Also: nearly all actives have a fitted effect of over 30% in size. The method, boiled down: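 Myeloma cells (500 per well) were exposed to MIPE 4.0 compounds for 48 h at 37 °C, 5% CO2; viability was read as ATP luminescence with CellTiter-Glo, normalized to DMSO-only (100%) and media-only (0%) wells.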

Test [10] in a line: Quantitative High-Throughput drug screen in 47 multiple myeloma cell lines against the NCATS MIPE library collection: KMS21BM_JCRB cell viability assay (AID 1918974). The note with it: ATP luminescence, 48 h; viability: at 45.8 µM (top of the series) unless noted. The method, boiled down: as §1

Records with an inconclusive call do not appear. Activity calls are given as the source filed them. Calls follow the shape of the dose curve; as a rule, active = well fitted cell-killing curve with a large enough effect; inconclusive = small, poorly fitted or top-dose-only effect, or effect the other way; inactive = no such curve, though single readings can be large or run the other way.
Potency is read from the fitted curve at half-maximal effect.

For the molecule `CCOC(=O)C1=C[C@]2(CC)CCCN3CCc4c(n1c1ccccc41)[C@@H]32`, the Potency in test [1] is 11.8 µM (active); in test [2], 8.33 µM (active); in test [3] it was 18.7 µM (active); in test [4], 11.8 µM (active); in test [5], 9.35 µM (active); in test [6] it was 14.8 µM (active). In addition, the Potency in [7] was 10.5 µM (active); in test [8], 5.9 µM (active).
Take `CCC(C)(C)C(=O)O[C@H]1C[C@@H](C)C=C2C=C[C@H](C)[C@H](CC[C@@H]3C[C@@H](O)CC(=O)O3)[C@H]21`: the Potency in [1] is 7.43 µM (active); in [2] it was 14.8 µM (active); in test [4], 18.7 µM (active); in test [5], 18.7 µM (active); in test [9], 6.62 µM (active); in test [7], 5.9 µM (active).
For the molecule `COc1ccc([C@@H]2CC(=O)c3c(O)cc(O[C@@H]4O[C@H](CO[C@@H]5O[C@@H](C)[C@H](O)[C@@H](O)[C@@H]5O)[C@@H](O)[C@H](O)[C@@H]4O)cc3O2)cc1O`, the Potency result in test [1], in test [2], in test [4], in [9], in [6] and in test [7] was “inactive” in each case.
As usually defined, the viability is the share of living cells, or the viability signal relative to a control. For the molecule `Oc1cccc(-c2nc(N3CCOCC3)c3oc4ncccc4c3n2)c1`, the Potency is 0.0121 µM (active) in test [1]; 0.215 µM (active) in [2]; 0.108 µM (active) in [3]; 9.59 µM (active) in [4]; 0.054 µM (active) in test [5]; 0.121 µM (active) in test [7]. In addition, the Potency in test [8] was 0.152 µM (active). Also, in test [10], the viability was 37.2% [at 92.2 µM] (active).
Consider `N[C@@H]1CONC1=O`, for which the Potency result in test [1], in test [2], in test [3], in [4], in test [5] and in test [6] was “inactive” in each case. In addition, the Potency entry in test [7] and in test [8] was “inactive” throughout.
As to `CCc1ccc(CCOc2ccc(CC3SC(=O)NC3=O)cc2)nc1` (stereo not given), the Potency result in test [1], in test [2], in [4], in [5], in test [9] and in test [7] was “inactive” throughout.
On to `COCC(=O)NCC=Cc1ccc2ncnc(Nc3ccc(Oc4ccc(C)nc4)c(C)c3)c2c1`, for which the Potency is 16.6 µM (active) in test [1]; 10.5 µM (active) in test [2]; 23.5 µM (active) in test [3]; 6.62 µM (active) in [5]; 16.6 µM (active) in test [7].
For the molecule `Cc1c(CN2CCN(C(=O)C(C)C)CC2)sc2c(N3CCOCC3)nc(-c3cnc(N)nc3)nc12`, the Potency was 0.0132 µM (active) in [1]; 0.235 µM (active) in test [2]; 0.209 µM (active) in test [3]; 0.059 µM (active) in test [5]; 0.0296 µM (active) in test [6]; 0.296 µM (active) in [7]. Also, the Potency is 0.418 µM (active) in [8] and 0.526 µM (active) in test [10].
On to `O=C1CCC(N2C(=O)c3ccccc3C2=O)C(=O)N1` (stereo not given), for which the Potency result in [1], in [2], in test [4], in [9] and in [7] was “inactive” in each case. Besides, the Potency in test [6] was 18.7 µM (active).
For the molecule `N=c1nc(N2CCCCC2)cc(N)n1O`, the Potency result in [1], in [4] and in [7] was “inactive” each time. Moreover, the Potency in test [2] was 23.5 µM (active).
For the molecule `OCCC#Cc1nc(-c2ccc(F)cc2)c(-c2ccncc2)n1CCCc1ccccc1`, the Potency in test [1] was 13.2 µM (active); in [2], 26.4 µM (active); in test [4], 5.9 µM (active); in [5], 16.6 µM (active); in test [9], 23.5 µM (active); in test [7] it was 18.7 µM (active). In test [8], the Potency was 16.6 µM (active).
As for `O=NN(CCCl)C(=O)NCCCl`, the Potency result in test [1], in [2], in test [4], in test [9], in test [7] and in test [10] was “inactive” each time. The Potency in test [3] was 0.148 µM (active).
As to `O=C(NOC[C@H](O)CO)c1ccc(F)c(F)c1Nc1ccc(I)cc1F`, the Potency in [1] was 1.66 µM (active); in [2] it was 0.0332 µM (active); in test [4], 0.0148 µM (active); in test [9], 0.0105 µM (active); in test [8], 0.0662 µM (active); in [10] it was 0.0296 µM (active).
With `COc1cc(Oc2ccnc3cc(OC)c(OC)cc23)ccc1NC(=O)NC(C)c1nccs1` (stereo not given), the figures for the Potency in test [1] and in test [9] were 0.105 µM (active) and 5.9 µM (active), respectively.
As to `O=C(Nc1nc2ccccc2n1CCN1CCOCC1)c1cccc([N+](=O)[O-])c1`, the Potency in [1] is 5.26 µM (active); in test [3], 20.9 µM (active); in test [9], 7.43 µM (active). Besides, the Potency result in test [4] and in test [5] was “inactive” in each case.
Regarding `Oc1ccc(C2CNCCc3c2cc(O)c(O)c3Cl)cc1` (stereo not given), the Potency entry in test [1], in test [3], in test [4], in [6], in test [7] and in test [8] was “inactive” each time. The Potency is 5.9 µM (active) in test [5] and 18.7 µM (active) in [10].
For `O=C(c1cc(Cc2n[nH]c(=O)c3ccccc23)ccc1F)N1CCN(C(=O)C2CC2)CC1`, the Potency entry in test [1] and in test [6] was “inactive” each time. Also, the Potency in test [2] was 16.6 µM (active).
Consider `COCCNCCCn1c(C(=O)CF)c(-c2ccc(C)cc2)c2c(N)ncnc21`, for which the Potency result in test [1] and in [7] was “inactive” throughout. Besides, the Potency in [2] is 16.6 µM (active).
Regarding `CN(C)c1ccc(C2Nc3ccc4ccccc4c3C3=C2C(=O)CC(C)(C)C3)cc1Br` (stereo not given), the Potency in test [1] is 0.0019 µM (active); in [3], 11.8 µM (active); in test [4], 5.26 µM (active); in test [5], 5.9 µM (active); in test [7], 5.9 µM (active).
For the molecule `Cc1[nH]c(=O)c(C#N)cc1-c1ccc2nccn2c1`, the Potency result in [1], in test [3], in test [4], in test [5] and in test [7] was “inactive” in each case.
As to `CCCC(CCC)C(=O)O`, the Potency result in [1], in test [2], in test [6] and in test [7] was “inactive” throughout.
As for `Cc1oncc1C(=O)Nc1ccc(C(F)(F)F)cc1`, the Potency entry in test [1], in [3], in test [9] and in test [7] was “inactive” in each case. For the same molecule, the Potency in test [4] is 14.8 µM (active).
